# Results published in the supplement of paper PMC3724861.
# The sample as a whole holds a higher share of hits than the screen did. How many sequences the whole screen found active is unknown.
# Test system: T1, Caupolican (Caup) homeodomain DNA-binding domain
# T1 sequence: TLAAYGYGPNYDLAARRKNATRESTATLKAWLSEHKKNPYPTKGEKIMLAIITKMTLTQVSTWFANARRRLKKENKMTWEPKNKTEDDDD
# Experiment: PBM E-score (8-mer, recovered from the published 9-mer minima) (E-score (dimensionless, -0.5 to 0.5)); Drosophila protein; higher = stronger relative binding preference, active = 0.31 or more
# Experimental: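 Protein binding microarray (PBM): in vitro transcribed/translated Caupolican (Caup) homeodomain DNA-binding domain (residues 214-303) applied at 100 nM to a universal 8-mer PBM array (Agilent AMADID 015681). The 8-mer enrichment score (E-score, range -0.5 to 0.5) was computed, and each 9-mer score is the minimum E-score of its two constituent 8-mers. The E-score is the same for a 9-mer and its reverse complement; 0.31 is the stated binding threshold.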
row,Sequence,PBM E-score
1,CTGTTAGC,-0.0813 (inactive)
2,CCACGATA,0.0391 (inactive)
3,CTGTACCA,0.186 (inactive)
4,ATAACAAG,≥ 0.373 (active)
5,TGTATCAA,0.315 (active)
6,AGTGTTAA,0.165 (inactive)
7,CTGTCAGA,0.0887 (inactive)
8,GAAAGGTA,0.0535 (inactive)
9,CCCAGGCA,-0.162 (inactive)
10,ACCCGCAT,0.00073 (inactive)
11,CGGGAAAA,-0.0322 (inactive)
12,TTACTCAA,0.0597 (inactive)
13,ATGTACAG,0.343 (active)
14,ATGAAAAA,0.0536 (inactive)
15,TACATGCA,0.371 (active)
16,GGTGTATA,0.133 (inactive)
17,GATGTCGA,0.217 (inactive)
18,CGACAACG,0.168 (inactive)
19,AATCTAGT,0.0691 (inactive)
20,ACAGAAGA,0.101 (inactive)
21,TATGTACA,0.427 (active)
22,AAACATAG,0.267 (inactive)
23,CTTATGTA,0.345 (active)
24,ATAGGGTG,-0.0464 (inactive)
25,ACTGTACC,0.107 (inactive)
26,AAGTTGAC,0.0758 (inactive)

row,Sequence,PBM E-score
1,AAATGGTA,0.174 (inactive)
2,GTAACGTA,0.198 (inactive)
3,GGATCGCA,0.00822 (inactive)
4,CCTGGCTA,-0.0965 (inactive)
5,GTGTCATA,0.292 (inactive)
6,ACACATAG,0.174 (inactive)
7,ACACGGTC,0.219 (inactive)
8,AAACATTA,0.233 (inactive)
9,CAACAACC,0.238 (inactive)
10,AGGTAAAA,0.0159 (inactive)
11,CAACATGC,0.317 (active)
12,CCATGTAA,0.404 (active)
13,TGTCAACA,≥ 0.324 (active)
14,ACCCGCGT,-0.0456 (inactive)
15,GTTCATGA,0.115 (inactive)
16,TGTTACAA,0.42 (active)
17,ATGTGTAC,0.348 (active)
18,AGAACACA,≥ 0.317 (active)
19,ACAATGTA,0.285 (inactive)
20,CAGAGCGG,-0.155 (inactive)
21,ACAAGGAG,0.224 (inactive)
22,GAGAACAC,0.236 (inactive)
23,ATGTTGTC,0.424 (active)
24,AAAAGTAT,0.121 (inactive)
25,CACAAACA,0.24 (inactive)
26,ACAGGAGT,0.0982 (inactive)

row,Sequence,PBM E-score
1,TAACGCTA,-0.0254 (inactive)
2,AAACACAA,0.27 (inactive)
3,CATTACAA,0.288 (inactive)
4,TAGTTACA,0.311 (active)
5,ATCGCAAG,-0.0386 (inactive)
6,CCACAACA,0.142 (inactive)
7,AACTACCT,0.122 (inactive)
8,TAAGTAAA,0.0166 (inactive)
9,ATGTATTA,0.373 (active)
10,GTTAGTAA,0.177 (inactive)
11,ACCCAAGC,-0.122 (inactive)
12,GGACTCCA,-0.13 (inactive)
13,ACATGAAA,0.314 (active)
14,CCGGTCAA,-0.0503 (inactive)
15,AAGTTACC,0.148 (inactive)
16,AACAAATG,0.174 (inactive)
17,AATTGCAT,0.0474 (inactive)
18,GCCCCGGC,-0.316 (inactive)
19,CGGCTTAG,-0.235 (inactive)
20,ACCTACCC,-0.14 (inactive)
21,AATGTATG,0.243 (inactive)
22,AAATCACA,0.108 (inactive)
23,AAAATACT,0.04 (inactive)
24,CGCTTGGA,-0.0438 (inactive)
25,ATTAACTC,0.0863 (inactive)
26,CGCCTAAA,-0.117 (inactive)

row,Sequence,PBM E-score
1,ATAACCGC,0.0257 (inactive)
2,GTCATCTA,0.0593 (inactive)
3,CGGTCTGA,-0.0584 (inactive)
4,TTATACAA,0.28 (inactive)
5,AATGTAGA,0.139 (inactive)
6,CCTGTTAG,0.114 (inactive)
7,AAAATTTC,-0.0281 (inactive)
8,CCGTGTGA,0.0813 (inactive)
9,GGATGTCA,0.311 (active)
10,CTGTATCC,0.2 (inactive)
11,ATATGTTG,0.324 (active)
12,CTGTGCGA,-0.0551 (inactive)
13,AAGAACAT,0.357 (active)
14,ATCAAAAT,0.131 (inactive)
15,CCCGTGAA,-0.0554 (inactive)
16,CGATCATA,0.0822 (inactive)
17,ACACGGAA,0.291 (inactive)
18,AACCTATT,0.0185 (inactive)
19,AACAACCC,0.247 (inactive)
20,ACAAGAAC,0.316 (active)
21,ATACATGA,0.4 (active)
22,ATGATGAA,0.158 (inactive)
23,AAGTAACA,0.306 (inactive)
24,CGCATATA,0.107 (inactive)
25,TAACAAAA,0.119 (inactive)
26,CCAGACAC,0.05 (inactive)

row,Sequence,PBM E-score
1,AATTACAT,0.385 (active)
2,CATGACAA,0.283 (inactive)
3,TCGCAACA,0.0932 (inactive)
4,CATGTTTC,0.355 (active)
5,GAAACATA,0.258 (inactive)
6,GTACAATA,0.306 (inactive)
7,GACAGCAC,0.0877 (inactive)
8,ACGTAAAT,0.102 (inactive)
9,ATGTCCAG,0.2 (inactive)
10,CCGAAATC,-0.0715 (inactive)
11,CTATACGA,0.0334 (inactive)
12,ATTCATGG,-0.039 (inactive)
13,CACTGCCC,-0.0974 (inactive)
14,GTGTTAAC,0.259 (inactive)
15,AGTTGTTC,0.261 (inactive)
16,TAGCACAA,0.0785 (inactive)
17,ATGTTGTG,0.282 (inactive)
18,AACAAGTT,0.33 (active)
19,AACAAAAT,0.209 (inactive)
20,GATTTTAC,0.156 (inactive)
21,GTCAACAC,0.175 (inactive)
22,AAGCATGT,0.356 (active)
23,ACAACATC,0.356 (active)
24,ATGTAAGG,0.303 (inactive)
25,ACAAGTTA,0.325 (active)
26,ACGAACAT,0.349 (active)

row,Sequence,PBM E-score
1,GTTTACAA,0.343 (active)
2,GGACCCAC,-0.208 (inactive)
3,CTTTACAA,0.137 (inactive)
4,AATTAAGG,0.0103 (inactive)
5,ACAACAAA,0.323 (active)
6,CGATATTA,0.219 (inactive)
7,GAGCTCAA,-0.094 (inactive)
8,GCCACCAA,-0.183 (inactive)
9,AGATGTAC,0.299 (inactive)
10,ATCCTGAG,-0.0222 (inactive)
11,AGCTAGTA,0.108 (inactive)
12,ACTGTGAT,0.066 (inactive)
13,AGCACACG,0.042 (inactive)
14,GCAACACA,0.144 (inactive)
15,AATGTGTG,0.142 (inactive)
16,AGCGCAAG,-0.181 (inactive)
17,GTTACGGA,0.0254 (inactive)
18,AATGGATA,0.0292 (inactive)
19,ATAGCCAT,0.0738 (inactive)
20,TACATGAA,0.383 (active)
21,AATTGTAT,0.228 (inactive)
22,GAGATGGA,-0.0584 (inactive)
23,ACTGACAG,0.0804 (inactive)
24,TCATTAAA,0.143 (inactive)
